Several values for one entry are separate records, joined by “and”; a condition that tells them apart may be missing. Equal values may be shown once. About 4,000 (25%) of roughly 16,000 compounds were called active. Another 26% or so got no clear call; they are omitted. Not all results are given here. Values without a mark were called inactive. Calls come from the whole dose curve; as a rule, active = well fitted curve in the direction sought with a large enough effect; inconclusive = small, poorly fitted or top-dose-only effect, or effect the other way; inactive = no such curve, though single readings can be large or run the other way.
target: Cytochrome P450 2C9 (Homo sapiens) (UniProt P11712); assay: Cytochrome panel assay with activity outcomes; details: recombinant CYP, pro-luciferin dealkylation, luminescence, p450-cyp2c9; series mostly up to 57.1 µM
% is set by controls: 0 for no effect and ±100 for the full control effect.

Cytochrome P450 2C9 (Homo sapiens), sequence (P11712 whole entry, looked up): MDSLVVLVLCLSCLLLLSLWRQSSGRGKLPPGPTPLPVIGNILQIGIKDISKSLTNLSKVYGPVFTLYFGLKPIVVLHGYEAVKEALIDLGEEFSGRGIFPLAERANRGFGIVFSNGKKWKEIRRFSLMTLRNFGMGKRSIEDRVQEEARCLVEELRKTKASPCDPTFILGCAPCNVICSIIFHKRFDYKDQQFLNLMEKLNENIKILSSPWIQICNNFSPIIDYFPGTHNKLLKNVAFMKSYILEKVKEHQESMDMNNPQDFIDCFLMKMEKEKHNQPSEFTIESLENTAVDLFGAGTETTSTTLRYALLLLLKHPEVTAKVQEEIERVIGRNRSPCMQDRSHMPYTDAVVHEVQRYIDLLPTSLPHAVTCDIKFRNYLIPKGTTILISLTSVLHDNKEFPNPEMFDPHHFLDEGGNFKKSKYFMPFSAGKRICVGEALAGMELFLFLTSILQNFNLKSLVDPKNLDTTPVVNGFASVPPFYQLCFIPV

Row | Compound | AC50 | activity, negative = inhibition
1 | COc1ccc(S(=O)(=O)N/N=C(/C)c2cccc(NC(=O)c3ccccc3Cl)c2)cc1 | 0.2 µM (active) | 
2 | Cc1ccc(SCc2[nH]nc3c2C(C(C)C)C(C#N)=C(N)O3)cc1 (stereo not given) | 7.08 µM (active) | 
3 | NC(=O)C1(N2CCCCC2)CCN(C(=O)c2ccc(-n3cnnn3)cc2)CC1 | inactive | 
4 | Cc1ccc(C(CC(N)=O)c2ccco2)cc1 (stereo not given) | inactive | 
5 | O=C(c1cnccn1)N1CCC2(CC1)CN(c1ccccn1)C2 | inactive | 
6 | COc1ccc(N(CC(=O)O)N=O)cc1 |  | -1.12% [at 11.4 µM]
7 | O=C1c2ccccc2-c2ccc(NC(=O)[C@H]3CCCC[C@@H]3C(=O)O)cc21 |  | -10.8% [at 11.4 µM]
8 | CCC(C)c1ccc(Nc2ncccc2C#N)cc1 (stereo not given) | 17.8 µM (active) | 
9 | O=C(Nc1c(C(=O)N2CCOCC2)cnn1-c1ccccc1)c1ccco1 | inactive | 
10 | O=C(CN1CCN(c2ccc(Cl)cc2)CC1)Nc1cccc(F)c1 | 2.82 µM (active) | 
11 | COc1ccccc1CNC(=O)Cn1nnc(-c2ccncc2)n1 | 7.94 µM (active) | 
12 | CO[C@@H]1/C=C\CC(=O)N[C@@H](C)C(=O)OC[C@@H](OC)[C@H](C)CCCC(=O)OC[C@H]1C |  | -25.9% [at 11.4 µM]
13 | COCCNc1ncnc2ccc(-c3ccoc3)cc12 |  | 0.323% [at 2.29 µM]
14 | CN(C)CCOC(=O)COc1ccc(Cl)cc1 | inactive | 
15 | Cc1cccc(N(CC(=O)N2CCOCC2)S(C)(=O)=O)c1 | inactive | 
16 | Nc1nc(N)c2nn(-c3ccc(C(=O)O)cc3)nc2n1 |  | 7.68% [at 11.4 µM]
17 | Cc1cccn2c(/C=N/OCc3cccc(F)c3)c(-c3ccc(Cl)cc3)nc12 | 6.31 µM (active) | 
18 | O=C(CCc1ccccc1)NNC(=O)c1ccco1 | inactive | 
19 | NCCSc1nc(-c2ccccc2)c(-c2ccccc2)o1 |  | -11.6% [at 11.4 µM]
20 | c1ccc2c(c1)CCCc1cc(NCCN3CCOCC3)nnc1-2 | inactive | 

Row | Compound | AC50 | activity, negative = inhibition
21 | COc1ccccc1-c1cc(NCc2cnc(C)cn2)ncn1 |  | 9.42% [at 2.29 µM]
22 | CCCCOc1ccc(-c2nnn(CC(=O)c3c[nH]c4ccccc34)n2)cc1 | inactive | 
23 | O=C(Nc1cccc(C(F)(F)F)c1)N(Cc1ccc(Cl)cc1)CC(O)C(F)(F)F (stereo not given) | 8.91 µM (active) | 
24 | CC(=O)NCCNc1nc(-c2cccc(NS(C)(=O)=O)c2)nc2ccccc12 |  | -9.35% [at 2.29 µM]
25 | FC(F)(F)c1cc(CN2CCC3(CCNCC3)CC2)cc(C(F)(F)F)c1 | inactive | 
26 | O=C(Nc1ccccc1C(=O)Nc1ccc2c(c1)OCO2)c1ccco1 | 1.41 µM (active) | 
27 | COc1ccc(COC(=O)N/N=C2/C[C@@H](O)[C@@H](O)[C@@H]3[C@@H]4C(=O)N(C(C)(C)C)C(=O)[C@H]4CC[C@H]23)cc1 |  | 20.6% [at 11.4 µM]
28 | c1cc(CN2CCCCC2)cc(OCCCNc2nc3ccccc3s2)c1 | inactive | 
29 | Cc1nc2sccn2c(=O)c1Cl | inactive | 
30 | CCOC(=O)C(=Cc1ccc(-c2ccsc2C(=O)OC)o1)C(=O)OCC | 1.26 µM (active) | 
31 | Cc1c(N2CCCC2)cc2c(c1NC(=O)c1ccccc1Cl)C(C)(C)CC2(C)C |  | -14.9% [at 11.4 µM]
32 | O=C(O)[C@@H]1[C@@H](C(=O)Nc2ncccn2)[C@@H]2C=C[C@@H]1O2 |  | 2.98% [at 11.4 µM]
33 | Clc1ccc(Sc2ccc(/C=N/n3cnnc3)o2)cc1 | 7.94 µM (active) | 
34 | CN1CCN(c2ncncc2-c2ccccc2C(F)(F)F)CC1 |  | 10.5% [at 2.29 µM]
35 | CCc1cc2c(nc1CC)CCN(CC/C(C)=N/O[C@@H](C)c1cn([C@H](CO)Cc3ccccc3)nn1)C2 |  | 1.31% [at 11.4 µM] and -5.84% [at 11.4 µM]
36 | CCN(CC)S(=O)(=O)c1cc(C(=O)Nc2ccccc2C(=O)O)ccc1OC | 2.24 µM (active) | 
37 | COc1ccc(C2CC(=O)c3cnc(Nc4cc(C)cc(C)c4)nc3C2)cc1 (stereo not given) | 10 µM (active) | 
38 | CCOC(=O)C1CCCN(C(=O)c2cc3nc(-c4ccc5c(c4)OCO5)cc(C(F)(F)F)n3n2)C1 (stereo not given) | 6.31 µM (active) | 
39 | Cc1cc(Cl)ccc1Oc1ncnc2oc(-c3ccccc3)cc12 | 4.47 µM (active) | 
40 | Cn1c2c(c(=O)n(C)c1=O)[C@@H]1c3c(ccc4ccccc34)OC[C@@H]1CO2 | 12.6 µM (active) | 

Row | Compound | AC50 | activity, negative = inhibition
41 | N#Cc1ccc(CN2CCC3(CC2)CCN(S(=O)(=O)c2ccccc2)CC3)cc1 | inactive | 
42 | CN(C)S(=O)(=O)c1cccc(NC(=O)COC(=O)c2ccc(Br)o2)c1 | 6.31 µM (active) | 
43 | Cc1[nH]nc(-c2ccc(OCc3cnn(-c4ccccc4)c3)cc2O)c1Oc1ccccc1F | 2 µM (active) | 
44 | O=C1C(O)=C(O)C(=O)C(O)=C1O | inactive | 
45 | CCOC(=O)c1ccccc1NC(=O)/C(C)=C/C(=O)O | inactive | 
46 | CC(C)NC(=O)N1CCCC2(CCN(C(=O)c3cc(C(F)(F)F)cc(C(F)(F)F)c3)CC2)C1 | inactive | 
47 | CN1CC[C@@]2(CCN3CCc4c(oc5ccccc45)[C@@H]3C2)N(C)C1=O | inactive | 
48 | CCc1cc2c(nc1CC)CCN(CC/C(C)=N/OC[C@@H](O)COCc1ccco1)C2 |  | 17.1% [at 11.4 µM]
49 | COc1cc2nc3c(c([Si](C)(C)C(C)(C)C)c2cc1OC)Cn1c-3cccc1=O | 15.8 µM (active) | 
50 | Cn1cccc1C(=O)N1CCC2(CC1)CN(c1ccccn1)C2 | inactive | 
51 | Cn1cccc1C(=O)N1CCC2(CCN(Cc3nccs3)CC2)CC1 | inactive | 
52 | O=C(c1ccncc1)N1CCC2(CC1)CN(c1ccc(-c3ccccc3)cc1)C2 | inactive | 
53 | Cc1cc(C)c(NC(=O)C[C@H](CC(=O)O)c2cccc3ccccc23)c(C(=O)N2CCC3(CCCC3)CC2)c1 | inactive | 
54 | Cc1noc(C)c1C(=O)N1CCC2(CC1)CCN(C(c1ccccc1)c1ccccc1)CC2 | inactive | 
55 | CCCOc1ccccc1-c1nc2n[nH]nc2c(=O)[nH]1 | inactive | 
56 | CCCCOc1cc(C[C@@H]2CNC(=O)N2)ccc1OC | inactive | 
57 | C/C(=N/O)c1ccc2cc(Br)c3ccccc3c2c1 |  | -8.36% [at 11.4 µM]
58 | CN1CCN(c2ncc3nc(-c4ccccc4)c(=O)n(CCc4ccccc4)c3n2)CC1 | 3.16 µM (active) | 
59 | CCOC(=O)C1=C(N)n2c(s/c(=C\c3ccco3)c2=O)=C(C(=O)OCC)C1c1ccco1 (stereo not given) | 1.26 µM (active) | 
60 | CCOc1ccc(Cc2nccc3cc(OCC)c(OCC)cc23)cc1OCC | 3.98 µM (active) | 

From PubChem BioAssay AID1851 (National Center for Advancing Translational Sciences (NCATS), 2009)
